Test results published in PubChem BioAssay (EPA / NIEHS).
“And” between values parts separate entries of the source, which are not always exact repeats. Equal entries are not always repeated. Inconclusive results are not listed. More than one record can exist for a structure, and the calls need not agree. The source made the active and inactive calls. How the source made its calls, unless noted: active means hit-call score of the fitted dose curve at least 0.9, where 1 is the maximum; inconclusive means response in the unintended direction; inactive means score below 0.9.

What was measured:
[1] = Tanguay_ZF_120hpf_AXIS_legacy: (Legacy) Oregon State University Tanguay Lab 120 Hour Post-fertilization zebrafish Assay for Body Axis Malformation (AID 2283635);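 on AC50: potency for an increased fraction of larvae scored with body axis malformation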
Outline: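 Chorion is removed with pronase at 4 hpf, then single 6 hpf embryos are dosed (final DMSO 0.64%) and held statically at 28C in sealed, foil-covered plates. At 120 hpf body axis malformation is recorded as present or absent.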

[2] = Tanguay_ZF_120hpf_EYE_legacy: (Legacy) Oregon State University Tanguay Lab 120 Hour Post-fertilization zebrafish Assay for Eye Malformation (AID 2283636)
Outline: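 Read-out is binary presence or absence of eye malformation, scored by brightfield microscopy at 120 hpf. Single larvae were exposed from 6 hpf in embryo medium containing 0.64% DMSO, with DMSO as baseline.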

[3] = Tanguay_ZF_120hpf_SNOU_legacy: (Legacy) Oregon State University Tanguay Lab 120 Hour Post-fertilization zebrafish Assay for Snout Malformation (AID 2283637)
Outline: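 Snout malformation read as a yes/no call on brightfield images of 120 hpf larvae (Tropical 5D strain). Static exposure began at 6 hpf on dechorionated embryos in 0.64% DMSO, with gain of signal analysed versus DMSO controls.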

[4] = Tanguay_ZF_120hpf_JAW_legacy: (Legacy) Oregon State University Tanguay Lab 120 Hour Post-fertilization zebrafish Assay for Jaw Malformation (AID 2283638);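 on AC50: active means more embryos with jaw malformation than DMSO controls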
Outline: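 Steps: dechorionate 4 hpf embryos (pronase); plate 1/well at 6 hpf; add test chemical, 0.64% DMSO final; seal, cover, hold at 28C statically to 120 hpf; score jaw defect presence/absence microscopically. Dead embryos not scored.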

[5] = Tanguay_ZF_120hpf_OTIC_legacy: (Legacy) Oregon State University Tanguay Lab 120 Hour Post-fertilization zebrafish Assay for Otic Vesicle Malformation (AID 2283639)
Outline: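 Tropical 5D wild-type zebrafish embryos statically exposed in 0.64% DMSO at 28C until 120 hpf; 5uM trimethyltin chloride as positive control. Otic vesicle malformation scored present/absent by brightfield; dead embryos not scored; gain fitted versus DMSO.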

[6] = Tanguay_ZF_120hpf_PE_legacy: (Legacy) Oregon State University Tanguay Lab 120 Hour Post-fertilization zebrafish Assay for Pericardial Edema (AID 2283640);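 on AC50: potency for increased incidence of pericardial edema versus DMSO baseline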
Outline: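 Embryos from wild-type 5D adults were staged, then dosed in 0.64% DMSO. They were kept sealed in the dark at 28C until 120 hpf. Pericardial edema was then recorded as present or absent.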

[7] = Tanguay_ZF_120hpf_BRAI_legacy: (Legacy) Oregon State University Tanguay Lab 120 Hour Post-fertilization zebrafish Assay for Brain Malformation (AID 2283641)
Outline: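 Wild-type 5D larvae, static waterborne exposure to 120 hpf, 28C, 0.64% v/v DMSO. Brightfield scoring of brain defects, binary; dead embryos excluded. Positive ctrl 5uM trimethyltin chloride.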

[8] = Tanguay_ZF_120hpf_SOMI_legacy: (Legacy) Oregon State University Tanguay Lab 120 Hour Post-fertilization zebrafish Assay for Somite Malformation (AID 2283647)
Outline: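 Read-out: presence or absence of somite malformation in 120 hpf larvae, gain-of-signal relative to DMSO baseline. Embryos lacked chorion (pronase, 4 hpf) and were exposed statically from 6 hpf at 28C; dead larvae not scored.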

[9] = Tanguay_ZF_120hpf_PFIN_legacy: (Legacy) Oregon State University Tanguay Lab 120 Hour Post-fertilization zebrafish Assay for Pectoral Fin Malformation (AID 2283648);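 further: each larva judged yes or no for fin defect by brightfield with dead larvae skipped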
Outline: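 5D WT zebrafish; pronase dechorionation 4 hpf; 1 embryo/well at 6 hpf; static exposure to 120 hpf, 28C, sealed, foil-covered; final DMSO 0.64% v/v; 5 uM trimethyltin chloride positive control; fin defect scored yes/no.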

[10] = Tanguay_ZF_120hpf_CFIN_legacy: (Legacy) Oregon State University Tanguay Lab 120 Hour Post-fertilization zebrafish Assay for Caudal Fin Malformation (AID 2283649)
Outline: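 Binary presence or absence of caudal fin malformation at 120 hpf, read by brightfield microscopy, with DMSO as baseline. Larvae came from 5D wild-type embryos exposed statically from 6 hpf at 28C after pronase dechorionation.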

[11] = Tanguay_ZF_120hpf_PIG_legacy: (Legacy) Oregon State University Tanguay Lab 120 Hour Post-fertilization zebrafish Assay for Pigmentation Malformation (AID 2283650)
Outline: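 Pronase dechorionation at 4 hpf; embryos plated at 6 hpf, one per well; static exposure, sealed and foil-covered, 28C, to 120 hpf; pigmentation read by brightfield, binary; DMSO 0.64% baseline, 5uM trimethyltin chloride positive control.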

[12] = Tanguay_ZF_120hpf_CIRC_legacy: (Legacy) Oregon State University Tanguay Lab 120 Hour Post-fertilization zebrafish Assay for Circulatory Malformation (AID 2283651)
Outline: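 Dechorionated wild-type 5D zebrafish embryos, one per well, statically exposed from 6 to 120 hpf at 28C with 0.64% DMSO; circulatory malformation scored present/absent by brightfield microscopy at 120 hpf, dead embryos excluded.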

[13] = read-out: kallikrein-3 (KLK3), KLK3 (gene 354); assay: LTEA_HepaRG_KLK3: Life Technologies and Expression Analysis (LTEA) Assay for kallikrein-3 (KLK3) using HepaRG (AID 2283652; active means hit-call score of the fitted dose curve at least 0.9, where 1 is the maximum; inactive means score below 0.9); settings: mRNA level, 48 h; actives raise or lower the signal
Outline: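 Differentiated human HepaRG cells in serum-free induction medium exposed 48 h in duplicate, eight-point half-log series from 100 uM in 0.5% DMSO. KLK3 mRNA by qRT-PCR, normalised to ACTB, GAPDH, POLR2A; bidirectional fit versus DMSO.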

[14] = read-out: solute carrier (SLC22A6), SLC22A6 (gene 9356); assay: LTEA_HepaRG_SLC22A6: Life Technologies and Expression Analysis (LTEA) Assay for solute carrier (SLC22A6) using HepaRG (AID 2283653; active means hit-call score of the fitted dose curve at least 0.9, where 1 is the maximum; inactive means score below 0.9); settings: mRNA level, 48 h; actives raise or lower the signal
Outline: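 Read-out is SLC22A6 transcript level by qRT-PCR, normalised to three housekeeping genes and fitted for gain or loss relative to 0.5% DMSO vehicle. Human HepaRG cells received chemicals at up to 100 uM for 48 h.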

[15] = Tanguay_ZF_120hpf_SWIM_legacy: (Legacy) Oregon State University Tanguay Lab 120 Hour Post-fertilization zebrafish Assay for Swim Bladder Malformation (AID 2283654);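 further: swim bladder malformation in each larva scored yes or no under brightfield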
Outline: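 Embryos lacking chorions were exposed individually and statically to test chemical from 6 to 120 hpf at 28C, with 0.64% DMSO as vehicle. At 120 hpf, swim bladder malformation was recorded as present or absent by brightfield microscopy.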

[16] = read-out: solute carrier (SLC10A1), SLC10A1 (gene 6554); assay: LTEA_HepaRG_SLC10A1: Life Technologies and Expression Analysis (LTEA) Assay for solute carrier (SLC10A1) using HepaRG (AID 2283657; active means hit-call score of the fitted dose curve at least 0.9, where 1 is the maximum; inactive means score below 0.9); settings: mRNA level, 48 h; actives raise or lower the signal
Outline: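 Transcript levels were measured by qRT-PCR after human HepaRG cells received test chemical for 48 hours, up to 100 uM in half-log dilutions. Values come from bidirectional concentration-response fitting relative to 0.5% DMSO vehicle.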

[17] = read-out: matrix metalloproteinase-1 (MMP1), MMP1 (gene 4312); assay: LTEA_HepaRG_MMP1: Life Technologies and Expression Analysis (LTEA) Assay for matrix metalloproteinase-1 (MMP1) using HepaRG (AID 2283658; active means hit-call score of the fitted dose curve at least 0.9, where 1 is the maximum; inactive means score below 0.9); settings: mRNA level, 48 h; actives raise or lower the signal
Outline: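 HepaRG, ~100,000 cells/well, 48 h pre-culture; serum-free induction medium; test chemical 8 conc (max 100 uM, half-log), duplicate, 48 h; 0.5% DMSO; qRT-PCR MMP1, housekeeping-normalized; gain/loss fit vs DMSO.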

[18] = read-out: ABC Transporter (ABCB1), ABCB1 (gene 5243); assay: CLD_ABCB1_6hr: CellzDirect (CLD) Gene Expression Assay for ABC Transporter (ABCB1) at 6 hours (AID 2283659);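 further: hits raise ABCB1 transcript above the DMSO vehicle baseline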
Outline: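 Primary human hepatocytes (two donor preparations) dosed daily for two days with chemicals at multiple concentrations, 0.2% DMSO vehicle; harvested 6 h post-dose. ABCB1 mRNA induction quantified by qNPA chemiluminescence; gain-of-signal fitted versus DMSO.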

[19] = Tanguay_ZF_120hpf_NC_legacy: (Legacy) Oregon State University Tanguay Lab 120 Hour Post-fertilization zebrafish Assay for Notochord and Tail Malformation (AID 2283656)
Outline: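 Dechorionated Tropical 5D wild-type zebrafish embryos, one per well from 6 hpf, statically exposed to 120 hpf at 28C in 0.64% DMSO final. Notochord distortion scored present/absent by brightfield; dead embryos excluded.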

Measured: AC50

CCOC1Oc2ccc(OS(C)(=O)=O)cc2C1(C)C (stereo unspecified)
inactive: [1] | [2] | [3] | [4] | [5] | [6] | [7] | [8] | [9] | [10] | [11] | [12] | [13] | [14] | [15] | [17] | [18]
active: [16] 84.8 µM

N#CN
inactive: [1] | [2] | [3] | [4] | [5] | [6] | [7] | [8] | [9] | [10] | [11] | [12] | [15]

CN1CSC(=S)N(C)C1
active: [1] 21.3 µM | [2] 34.9 µM | [3] 24.9 µM | [4] 8.18 µM | [6] 35 µM | [19] 6.95 µM
inactive: [5] | [7] | [8] | [9] | [11] | [12] | [13] | [14] | [15] | [16] | [17]

O=C(O)C(F)(F)C(F)(F)C(F)(F)C(F)(F)C(F)(F)C(F)(F)C(F)(F)F
inactive: [1] | [2] | [3] | [4] | [5] | [6] | [7] | [8] | [9] | [10] | [11] | [12] | [15] | [19]

C[C@H]1[C@H](c2ccc(Cl)cc2)SC(=O)N1C(=O)NC1CCCCC1
inactive: [1] | [2] | [3] | [4] | [5] | [6] | [7] | [8] | [9] | [10] | [11] | [15] | [19]

CNC(=O)/C=C(\C)OP(=O)(OC)OC
inactive: [1] | [2] | [3] | [4] | [5] | [6] | [7] | [8] | [9] | [11] | [12] | [15] | [19]

O=S(=O)(O)C(F)(F)C(F)(F)C(F)(F)C(F)(F)C(F)(F)C(F)(F)C(F)(F)C(F)(F)F
active: [1] 25 µM and 42.3 µM and 42.2 µM | [2] 37 µM | [3] 25.1 µM and 33.2 µM | [4] 26.5 µM and 43.5 µM | [5] 47.5 µM | [6] 14.5 µM and 36.8 µM | [7] 34.2 µM | [8] 33.8 µM | [9] 36 µM | [10] 12.2 µM | [11] 46.6 µM | [12] 42.5 µM
inactive: [1] | [2] | [3] | [4] | [5] | [6] | [7] | [8] | [9] | [10] | [11] | [12] | [15] | [19]

COP(=S)(OC)Oc1ccc([N+](=O)[O-])cc1
inactive: [1] | [2] | [3] | [4] | [5] | [6] | [7] | [8] | [9] | [10] | [11] | [12] | [15] | [19]

O=[N+]([O-])c1c(Cl)c(Cl)c(Cl)c(Cl)c1Cl
inactive: [1] | [2] | [3] | [4] | [5] | [6] | [7] | [8] | [9] | [10] | [11] | [12] | [15] | [19] | [18]

O=[N+]([O-])/N=C1\NCCN1Cc1ccc(Cl)nc1
inactive: [1] | [2] | [3] | [4] | [5] | [6] | [7] | [8] | [9] | [10] | [11] | [12] | [19]
